Source: PubChem BioAssay
Most compounds without a hit are left out; they make up all but 2.4% or so of the library.
HTT prom inh – inhibitors of huntingtin promoter activity | HEK293 HTT promoter firefly luciferase reporter, 24 h | Potency, µM (series often up to 57.5 µM), inactives show at the top dose activity change, negative = inhibition, most hits filed as inhibitors | 48,000 compounds, 0.93% hits | AID 1508623; further: potency means the concentration at half of the fitted maximal effect; nearly all actives have a fitted effect of over 50% in size
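Luminescence was read after Dual-Glo reagent and a 10 min room-temperature incubation. Values were normalized to vehicle (0% activity) and zero RLU (-100% activity). Reporter HEK293 cells had been exposed to compounds (up to 57.5 uM final) for 24 h.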
NTMT1 inh – blocks human N-terminal methyltransferase 1 activity. Q9BV86. NTMT1 MTase-Glo SAH luminescence, purified enzyme. Potency, µM (top dose mostly 114 µM), without a hit: top-dose activity change, negative = inhibition, most hits filed as inhibitors. 59,000 compounds, 2.5% hits;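 further: potency means the concentration at half of the fitted maximal effect; plate controls were DMSO vehicle for no effect and no enzyme for full effect; nearly all actives have a fitted effect of over 65% in size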
Target sequence (Q9BV86 whole entry, looked up): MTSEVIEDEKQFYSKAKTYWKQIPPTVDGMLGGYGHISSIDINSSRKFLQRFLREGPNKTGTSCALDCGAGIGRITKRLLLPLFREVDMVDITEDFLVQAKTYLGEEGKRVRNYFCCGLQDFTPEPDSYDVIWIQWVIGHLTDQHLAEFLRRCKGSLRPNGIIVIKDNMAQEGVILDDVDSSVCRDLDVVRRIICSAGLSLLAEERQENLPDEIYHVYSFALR
HTT-AS act – activates huntingtin-antisense promoter activity; 48,000 compounds, 0.24% hits; Potency, µM (titrated, usually from 57.5 µM), for the others: at the highest dose activity change, positive = activation, most hits filed as activators; AID 1508624; HEK293 HTT-AS promoter firefly luciferase reporter, 24 h; response scale: percent change from vehicle, -100% = no light; further: potency means the concentration at half of the fitted maximal effect; nearly all actives have a fitted effect of over 55% in size
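Luminescence was read after Dual-Glo reagent and a 10 min room-temperature incubation. Values were normalized to vehicle (0% activity) and zero RLU (-100% activity). Reporter HEK293 cells had been exposed to compounds (up to 57.5 uM final) for 24 h.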
Sfp qHTS opt – inhibits purified B. subtilis Sfp PPTase; shares compounds with NTMT1 inh; purified Sfp PPTase enzyme activity, qHTS; Potency, µM (titrated, usually from 114 µM), for inactives: top-dose activity change, negative = inhibition, hits mostly inhibitors; 230 compounds, 78% hits
HM489 growth – reduces growth of B. subtilis HM489 strain | B. subtilis HM489 (acpS-) growth, BacTiter-Glo, 5 h | 220 compounds, 50% hits | Potency, µM (series often up to 114 µM), for inactives: at the highest dose activity change, negative = inhibition, usual class: inhibitors | shares compounds with NTMT1 inh
Sfp PPTase gel – inhibits B. subtilis Sfp PPTase in gel assay | 220 compounds, 54% hits | purified Sfp PPTase, gel-based product detection | shares compounds with NTMT1 inh | Potency, µM (series often up to 250 µM), for the others: at the top dose activity change, negative = inhibition, usual class: inhibitors
Sfp inh gel – Sfp phosphopantetheinyl transferase inhibition, gel detection; 45 compounds, 90% hits; purified Sfp PPTase, gel-based product detection; shares compounds with NTMT1 inh; Potency, µM (series often up to 250 µM), for inactives: at the highest dose activity change, negative = inhibition, usual class: inhibitors
Sfp inh SAR2 – inhibitors of Bacillus subtilis Sfp PPTase, SAR round 2. shares compounds with NTMT1 inh. purified Sfp enzyme, PPTase activity, qHTS. Potency, µM (series often up to 57.1 µM), inactives show top-dose activity change, negative = inhibition, actives largely listed as inhibitors. 230 compounds, 87% hits. AID 602370
hGST ctr – counter-screen for Sfp PPTase inhibitors: hGST A1-1 inhibition; shares compounds with NTMT1 inh; AID 602391; 55 tested, under 10 active; Potency, µM (series often up to 114 µM), inactives show top-dose activity change, negative = inhibition, hits mostly inhibitors; hGST A1-1 enzyme activity counter-screen, qHTS
HSD17B4 counter – counter-screen for HPGD inhibitors: human HSD17B4 inhibition | Potency, µM (doses to about 57.1 µM), inactives show at the top dose activity change, negative = inhibition, actives largely listed as inhibitors | 230 compounds, 10% hits | AID 743187 | purified HSD17B4, estradiol/NAD+, NADH fluorescence | shares compounds with NTMT1 inh
ALDH1A1 counter – inhibits human ALDH1A1, off-target for HPGD inhibitors | recombinant ALDH1A1, NADH fluorescence, propionaldehyde/NAD+ | shares compounds with NTMT1 inh | AID 743195 | Potency, µM (titrated, usually from 57.1 µM), inactives show at the top dose activity change, negative = inhibition, usual class: inhibitors | 230 compounds, 93% hits
NNMT counter – human NNMT inhibition, NTMT1 counter-screen | shares compounds with NTMT1 inh | NNMT MTase-Glo luminescence, SAH detection | Potency, µM (doses to about 57.1 µM), for the others: at the top dose activity, negative = inhibition, hits mostly inhibitors | 120 compounds, 10% hits | AID 1645878
Target sequence (P40261 whole entry, looked up): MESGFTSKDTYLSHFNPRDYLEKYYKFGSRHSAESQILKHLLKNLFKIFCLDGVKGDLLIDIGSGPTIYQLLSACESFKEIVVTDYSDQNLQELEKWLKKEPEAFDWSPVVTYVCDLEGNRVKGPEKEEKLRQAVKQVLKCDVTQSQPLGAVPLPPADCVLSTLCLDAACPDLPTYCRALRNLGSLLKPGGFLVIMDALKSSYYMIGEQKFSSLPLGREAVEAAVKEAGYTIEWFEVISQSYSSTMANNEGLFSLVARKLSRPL
An asterisk follows results filed as active; ? = inconclusive; / = no result given; ! = repeats disagree; [ ] = another dose, or the depositor's remark. The call rests on the fitted dose curve; in most records, active means well fitted curve in the direction sought with a large enough effect; inconclusive means small, poorly fitted or top-dose-only effect, or another doubt; inactive means no such curve, though single readings can be large; an effect the other way counts as inactive or inconclusive.

SMILES | HTT prom inh | NTMT1 inh | HTT-AS act | NNMT counter | others
CC1CCN(c2nc3ccc(C(=O)NC(C)C)cc3s2)CC1 | -83.1% | ? | ? | /
N#Cc1c[nH]c2c(C(=O)N3CCN(CCc4ccc(F)cc4)CC3)cccc12 | / | 21.2%[57.5 µM] | / | /
Cc1cc(C)nc(NC(=S)N2CCN(c3nsc4ccccc34)CC2)c1 | / | ? | / | / | Sfp qHTS opt=3.73µM*;HM489 growth=?;Sfp PPTase gel=6.31µM*;Sfp inh SAR2=1.02µM*;HSD17B4 counter=-9.9%;ALDH1A1 counter=21.5µM*
Cc1ncc([N+](=O)[O-])n1CC(O)CN1CCOCC1 (stereo not given) | / | -24.7%[57.5 µM] | / | /
NC(=O)c1cccc2cn(-c3ccc(C4CCCNC4)cc3)nc12 (stereo not given) | / | -1.0%[57.5 µM] | / | /
Cc1ccc(S(=O)(=O)Nc2cnccc2C(=O)Nc2ccc(N3CCOCC3)cc2)cc1 | / | 13.6% | / | /
CCCCCOc1ccc(-c2ccc(-c3ccc(C(=O)N[C@H]4C[C@@H](O)[C@@H](O)NC(=O)[C@@H]5[C@@H](O)[C@@H](C)CN5C(=O)[C@H]([C@@H](C)O)NC(=O)[C@H]([C@H](O)[C@@H](O)c5ccc(O)cc5)NC(=O)[C@@H]5C[C@@H](O)CN5C(=O)[C@H]([C@@H](C)O)NC4=O)cc3)cc2)cc1 | / | 5.4%[29.8 µM] | / | -4.5%[28.6 µM]
O=C1NC(=O)/C(=C\c2ccc3c(c2)OC(F)(F)O3)S1 | / | -1.8% | / | /
CC(C)c1ccc(N2C(=O)CSC23C(=O)N(Cc2ccccc2F)c2ccccc23)cc1 (stereo not given) | -19.7% | -18.7% | 0.5% | /
Cc1cc(C)nc(NC(=S)N2CCN(c3nc4ccccc4s3)CC2)c1 | / | ? | / | / | Sfp qHTS opt=0.373µM*;HM489 growth=?;Sfp PPTase gel=10µM*;Sfp inh SAR2=0.91µM*;HSD17B4 counter=-14.6%;ALDH1A1 counter=8.57µM*
COc1cc(OC)cc(-c2cc3nc(C)c(CCC(=O)NCc4ccccc4)c(C)n3n2)c1 | 2µM* | -4.6% | -86.4% | /
C=Cc1cc(O)cc2nc(-c3ccc(O)c(F)c3)oc12 | / | 12.6µM* | / | ?
CC[C@H]1OC(=O)[C@](C)(F)C(=O)[C@H](C)[C@@H](O[C@@H]2O[C@H](C)C[C@H](N(C)C)[C@H]2O)[C@](C)(OC)C[C@@H](C)C(=O)[C@@H](C)[C@H]2N(CCCCn3cc(-c4cccc(N)c4)nn3)C(=O)O[C@]12C | / | 6.8%[57.5 µM] | / | /
Cc1ccc(-c2nc3ccccc3[nH]2)cc1NC(=O)c1ccc(-c2cccc(Cl)c2)o1 | / | -2.9% | / | /
Cc1ccc(S(=O)(=O)N2CCCc3cc(NS(=O)(=O)c4ccc(C)c(C)c4)ccc32)cc1 | ? | 12.8% | -26.3% | /
Cc1oc2ncnc(N3CCOCC3)c2c1C(=O)N(Cc1ccccc1)C(C)C | -8.6% | ? | -10.9% | /
O=C(Nc1noc2ccccc12)c1ccc(F)cc1 | 60.0% | ? | ? | /
O=C(c1ccc(F)cc1)N1CCC(c2nc3ccccc3s2)CC1 | ? | -3.0% | -12.2%[11.5 µM] | /
Cc1cc(O)c(-c2ccc([C@@H](C)CN(C)C)cc2)c2c1[nH]c(=O)c1sccc12 | / | 25.1µM* | / | ?
FC(F)(F)c1cccc(N2CCN(C(=S)Nc3nccc4ccccc34)CC2)c1 | / | ? | / | / | Sfp qHTS opt=1.87µM*;HM489 growth=2.64µM*;Sfp PPTase gel=7.94µM*;Sfp inh gel=1.35µM*;Sfp inh SAR2=1.45µM*;hGST ctr=-9.6%;HSD17B4 counter=27.1µM*;ALDH1A1 counter=17.1µM*
